# Experimental data: PubChem BioAssay AID504832 (National Center for Advancing Translational Sciences (NCATS), 2011)
# About 18,000 (5.8%) of roughly 310,000 compounds were called active. Not shown: some 22% with an inconclusive outcome. Shown is part of a subset that was picked to be rich in actives. A number with no mark means an inactive call. Calls come from the whole dose curve; as a rule, active = well fitted inhibition curve with a large enough effect; inconclusive = small, poorly fitted or top-dose-only effect, or another doubt; inactive = no such curve, though single readings can be large or run the other way.
# Assay: Primary qHTS for delayed death inhibitors of the malarial parasite plastid, 48 hour incubation
# Conditions: P. falciparum luciferase growth in erythrocytes; series mostly up to 28.7 µM; activity change, negative = inhibition: at the top concentration
# How it was run: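 Here the parasites carry a stable luciferase gene and grow inside erythrocytes in Albumax-based RPMI medium with compound for one erythrocytic cycle. Activity is scored as loss of luminescent signal.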
# % is set by controls: 0 for no effect and ±100 for the full control effect; potency is the fitted concentration of half-maximal effect.
SMILES,"activity change, negative = inhibition",Potency
Cc1ccc(CNC(=O)c2cc(-c3ccccc3C)n(CC3CC(c4cccc([N+](=O)[O-])c4)=NO3)n2)cc1 (stereo unspecified),,5.22 µM (active)
Cc1ccc(Cn2c(SCC(=O)N/N=C/c3ccccc3OCC(=O)O)nc3ccccc32)cc1,7.08%,
O=C(NCc1cccs1)c1ccc(CS(=O)Cc2ccccc2Cl)o1 (stereo unspecified),14.7%,
COc1ccc(C(=O)Nc2ccnn2C2CCN(Cc3ccncc3)CC2)cc1,24.7%,
Cc1ccc(NC(=O)CN2CCc3ccccc3C2)cc1C,8.17%,
COc1ccc(CCNC(=O)COC(=O)Cc2cccc(F)c2)cc1,-17.1%,
COc1ccc(C2(C)ON(c3ccccc3C(F)(F)F)C2=O)cc1 (stereo unspecified),,6.57 µM (active)
CN(C)S(=O)(=O)c1ccc(C(=O)NCC2(N3CCOCC3)CCCCC2)cc1,-19.4%,
COc1ccc(N(CC(=O)Nc2ccc(F)c(F)c2)S(=O)(=O)c2c(C)[nH]c(=O)[nH]c2=O)cc1,-8.61%,
O=C(O)C1CC=C(Cl)CC1C(=O)NCc1ccccc1 (stereo unspecified),1.48%,
O=S(=O)(NCCc1ccc(Cl)cc1)c1cccs1,20.8%,
COCCOC(=O)C1=C(C)NC(=O)NC1c1cc2c(cc1Br)OCO2 (stereo unspecified),-13.4%,
Cc1ccc(F)cc1NC(=O)CSCc1c(C)noc1C,1.25%,
O=C1c2ccccc2S(=O)(=O)N1Cc1c(F)cccc1Cl,-0.656%,
CCN(C(=O)COC(=O)c1sccc1C)c1c(N)n(Cc2ccccc2)c(=O)[nH]c1=O,7.91%,
O=C(NCc1cccnc1)c1cc(S(=O)(=O)N2CCOCC2)c(Cl)cc1Cl,0.602%,
CN(Cc1cccs1)C(=O)CN1C(=O)c2ccccc2S1(=O)=O,88.3%,
CCOCC(=O)Nc1ncc(S(=O)(=O)c2ccc([N+](=O)[O-])cc2)s1,-20.2%,
COc1ccccc1-n1c(C)nc2cc(C(=O)NCc3ccc4c(c3)OCO4)ccc21,14.5%,
Cc1ccccc1N1CC(C(=O)Nc2ccc3c(c2)OCO3)CC1=O (stereo unspecified),5.88%,
CCNC(=O)NC(=O)C(C)OC(=O)c1cc(S(=O)(=O)N2CCCCCC2)ccc1OC (stereo unspecified),12%,
O=c1ccn(Cc2ccccc2Cl)cc1,15.8%,
COc1ccc(C2=NS(=O)(=O)N(C)C(C(=O)NC(C)c3ccccc3)=C2)cc1 (stereo unspecified),3.81%,
Cc1cc(OCC(=O)N(C)c2c(N)n(Cc3ccccc3)c(=O)[nH]c2=O)c(C(C)C)cc1Cl,-4.06%,
CCC1(C)NC(=O)N(CC(=O)N2CCN(c3cccc(Cl)c3)CC2)C1=O (stereo unspecified),-20%,
COc1ccc(C2=NN(C(=O)CSc3nc(=O)n4ccc(C)cc4n3)C(c3ccc(C)cc3)C2)cc1 (stereo unspecified),,9.28 µM (active)

SMILES,"activity change, negative = inhibition",Potency
Cc1cccc(N(C)C(=O)c2cc(S(=O)(=O)N3CCCCC3)c[nH]2)c1,8.72%,
O=C(Nc1cccc(OC(=O)N2CCCCC2)c1)N1CCOCC1,,10.4 µM (active)
CCOc1cccc(=O)c2c(C)n(CC3CCCO3)c(C)c12 (stereo unspecified),,14.7 µM (active)
COc1ccc(NC(=O)C2=CC(c3ccc(OC)c(OC)c3)=NS(=O)(=O)N2C)cc1,,14.7 µM (active)
CN(c1ccccc1)S(=O)(=O)c1cccc(C(=O)NNC(=O)c2ccncc2)c1,-4.87%,
CN(CCc1ccccc1)c1ccc([N+](=O)[O-])cn1,39.2%,
O=[N+]([O-])c1ccc(N/N=C2/CCCCC2c2ccccn2)c([N+](=O)[O-])c1 (stereo unspecified),2.85%,
CCOC(=O)c1cccc(NC(=O)C2CCN(c3ncnc4c3nc3n4CCCCC3)CC2)c1,-24.5%,
CCCn1c(N)c(C(=O)CSc2nnc(-c3cccnc3)n2-c2ccc(C)cc2C)c(=O)[nH]c1=O,,9.28 µM (active)
O=c1c2ccccc2nc(/C=C/c2ccc(F)cc2)n1-c1ccccc1O,,13.1 µM (active)
CCCCCn1c(=O)c(C(=O)NCc2ccccc2)c(O)c2ccccc21,,9.28 µM (active)
CCC(c1nnnn1C1CCCC1)N(Cc1cccs1)Cc1cc2cccc(C)c2[nH]c1=O (stereo unspecified),,10.4 µM (active)
O=C(CSc1nnc(-c2cccs2)n1-c1ccccc1)N1CCN(C(=O)c2ccco2)CC1,-13.2%,
O=C(CCNC(=O)c1ccc([N+](=O)[O-])cc1)NC1CCCCC1,78.6%,
CCO[C@@H]1OC(C(=O)N2CCOCC2)=C[C@H](C)[C@H]1CCCO,12.4%,
CC(NC(=O)c1cc(=O)[nH]c2ccccc12)c1ccc(F)cc1F (stereo unspecified),-8.85%,
CC(C)c1csc(CN2CCC(CO)(Cc3ccccc3)CC2)n1,24.2%,
Cc1ccccc1-c1nc(C#N)c(NCc2ccco2)o1,4.33%,
Cc1cc(N/N=C\c2ccc(Br)cc2)nc(-n2nc(C)cc2C)n1,,1.04 µM (active)
Cc1ccc(C2=NN(C(=O)CSc3nc(N)cc(N)n3)C(c3ccco3)C2)cc1 (stereo unspecified),5.49%,
COc1ccc(CN2CCN(C(=O)CCC(=O)Nc3nnc(C(C)C)s3)CC2)cc1F,-1.74%,
Cc1cccc(NC(=O)C(C)SCc2ccccc2)c1 (stereo unspecified),16.4%,
S=C(NCCc1ccccc1)Nc1ccccc1,16.9%,
COc1ccc(C(=O)Nc2nc(-c3ccc(OC)cc3)c(-c3ccc([N+](=O)[O-])cc3)s2)cc1,37.7%,
CCOC(=O)c1cccc(NS(=O)(=O)c2c(C(=O)N3CCCCCC3)c(C)n(C)c2C)c1,-12.8%,
CCOc1ccc(S(=O)(=O)NCCC(=O)N2CCCCCCC2)cc1,9.99%,

SMILES,"activity change, negative = inhibition",Potency
CCC1(c2ccccc2)C(=O)NC(=O)N(C)C1=O (stereo unspecified),,16.9 µM (active)
Cc1ccc2nc(-c3ccc(NC(=O)c4cccnc4)cc3)oc2c1,,9.28 µM (active)
COc1c(C)c2c(c(O)c1C/C=C(\C)CCC(=O)O)C(=O)OC2,,2.56 µM (active)
CCO[C@H]1OC(C(=O)N2CCCCCCC2)=C[C@@H](c2ccc(C(F)(F)F)cc2)[C@@H]1CCCO,,3.7 µM (active)
O=C(CN(CC1CCCO1)C(=O)CNS(=O)(=O)c1ccc(Cl)cc1)NCc1ccccc1 (stereo unspecified),3.72%,
Cc1ccc(C)c(NC(=O)COC(=O)CSc2ccccc2)c1,-2.8%,
O=C(O)c1ccc(OCC2CCCO2)cc1 (stereo unspecified),10%,
COc1ccc(OCCCCN2CCC(C)CC2)cc1,-11.4% [at 0.00184 µM],
CCN(C(=O)COC(=O)CCOc1cccc(C)c1)c1c(N)n(Cc2ccccc2)c(=O)[nH]c1=O,22.5%,
COC(=O)CCNc1ccc2c(c1)OCCO2,157%,
CC(C)c1nc(SCC(=O)Nc2cccc(C(=O)O)c2)c2c3c(sc2n1)CCCC3,27.6%,
O=C(COC(=O)c1ccccc1)Nc1ccc(Cl)cc1C(=O)c1ccccc1,12.9%,
O=S(=O)(NC1CC2CCC1C2)c1ccc(Cl)cc1 (stereo unspecified),-3.94%,
COc1ccc(C2CC(c3ccccc3)=NN2C(=O)COC(=O)COc2ccccc2)cc1 (stereo unspecified),-0.759%,
COC(=O)C1=C(c2cccc(OCc3ccccc3)c2)C[C@@H]2CC[C@H]1N2C(=O)NNCc1ccccc1,,8.28 µM (active)
Cc1ccc(C(=O)Nc2ccn(C)n2)cc1,4.9%,
COc1ccc(CN(C)C(=O)Cc2ccsc2)c(OC)c1OC,,13.1 µM (active)
CCn1c(CN2C(=O)CSc3ccccc32)n[nH]c1=S,-12.7%,
CCOC(=O)N1CCN(S(=O)(=O)c2cc(Br)cc3c2N(C(=O)C2CC2)CC3)CC1,-16.7%,
COC(=O)CN(C(=S)Nc1ccc(Cl)cc1)C1CC(=O)N(c2ccc(OC)cc2)C1=O (stereo unspecified),-15%,
Cc1ccc(CNC(=O)c2c(-c3ccccc3)noc2C)cc1,2.95% [at 0.00184 µM],
CCCCn1c(=O)c(C(C)=O)c(O)c2ccccc21,-4.84%,
CN(CC(=O)Nc1ccc(F)cc1)CC(=O)N1CCCCC1,3.47%,
Cc1ccc(N=C2SCCCN2C(=O)c2cccc(N3C(=O)CCC3=O)c2)cc1Cl,0.551%,
Cc1ccccc1-c1cc(C(=O)NCC2CC2)n(CC2CC(c3cccnc3)=NO2)n1 (stereo unspecified),-6.01%,
O=C(OCC(=O)N(CCc1ccccc1)Cc1ccccc1)c1ccccc1[N+](=O)[O-],33.7%,

SMILES,"activity change, negative = inhibition",Potency
Cc1cccc(CCNS(=O)(=O)c2ccc3c(c2)NC(=O)CO3)c1,12.1%,
CC1CCN(S(=O)(=O)c2ccc(S(=O)(=O)NCc3ccco3)cc2)CC1,7.63%,
COc1cccc(/C=N/Nc2cc(C)nc(-c3ccccc3O)n2)c1O,,3.7 µM (active)
COc1ccc(C(=O)NCc2nnc(SCC(=O)NC3=NCCS3)n2C)cc1,10.4%,
CCOc1ccc(N2CC(C(=O)NCc3ccccn3)CC2=O)cc1 (stereo unspecified),-0.962%,
Cc1ccccc1N1CCN(S(=O)(=O)c2ccc3ccccc3c2)CC1,15.2%,
CCOC(=O)N1CCN(Cc2nc(N)nc(Nc3ccc(C)cc3)n2)CC1,21.1%,
COc1ccc(CNC(=O)C2CCN(C(=O)c3ccccc3)CC2)cc1,-3.24%,
CCOc1ccc(S(=O)(=O)Nc2ccc(C(=O)NCCCN3CCCC3=O)cc2)cc1,9.13%,
O=C(CN1C(=O)S/C(=C\c2ccccc2Cl)C1=O)NC1C=CS(=O)(=O)C1 (stereo unspecified),1.18%,
CCN(C(=O)COC(=O)c1c(C)nn(-c2ccccc2)c1Cl)c1c(N)n(Cc2ccccc2)c(=O)[nH]c1=O,,10.4 µM (active)
CN1C(C(=O)NCc2ccco2)CC2Cn3c(nc4ccccc43)C21 (stereo unspecified),-29.7%,
O=C(CN1CCN(S(=O)(=O)c2ccc(F)cc2)CC1)NC1CC1,9.53%,
CC1=CC(C)(C)Nc2ccc(OC(=O)CN3C(=O)C4CCCCC4C3=O)cc21 (stereo unspecified),,10.4 µM (active)
CCCc1cc(=O)n2[nH]c(C)c(-c3ccc(Cl)cc3)c2n1,11.8%,
O=C(NC(Cc1ccccc1)C(=O)N1CCCC(C(F)(F)F)C1)c1ccccc1 (stereo unspecified),-0.11%,
CCOC(=O)c1c(-c2ccccc2)oc2cc(Br)c(O)c(C=O)c12,,9.28 µM (active)
Cc1nnc(SCC(=O)Nc2cccc(N)c2)n1-c1ccccc1,0%,
O=[N+]([O-])c1ccc(N=Cc2c(O)ccc3ccccc23)cc1,15.8%,
CN1CCN(C(CNS(=O)(=O)c2cccs2)c2cccnc2)CC1 (stereo unspecified),22.3%,
COc1ccc(C2CC(c3ccccc3)=NN2C(=O)CSc2nccc(=O)[nH]2)cc1 (stereo unspecified),3.53%,
CC(C)(CNC(=O)CNC(=O)C1CCCCC1)N1CCOCC1,-4.63%,
N#CC(C#N)=CN=c1ccn(Cc2ccc(Cl)cc2Cl)cc1,,2.94 µM (active)
